According to the supplement of paper PMC3334620:
The full ranking holds about 33,000 sequences; the median of “E-score (-0.5 to 0.5)” is about -0.016, and the highest 2% start at about 0.31. This excerpt belongs to a sample that is enriched for the highest values.

Molecular target: Cst6 (UniProt P40535)
Assay: PBM E-score (8-mer binding enrichment) (E-score (-0.5 to 0.5)); higher = stronger / more preferred TF binding
Conditions: protein concentration: 200 nM; construct: GST-DNA-binding domain
Protocol: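 Universal 'all 10-mer' protein binding microarrays (Agilent AMADID 015681) probed with GST-tagged S. cerevisiae TFs (full-length or DBD) made by in vitro transcription/translation (PURExpress), about 100-200 nM. Bound TF was detected with fluorescent anti-GST. Each ungapped 8-mer (which stands for itself and its reverse complement) is scored by the PBM enrichment score (E-score), a modified Wilcoxon-Mann-Whitney statistic from -0.5 to +0.5, computed with the Universal PBM Analysis Suite. Scale: above 0.35 generally sequence-specific binding.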

Sequence of UniProt P40535 (P40535 whole entry): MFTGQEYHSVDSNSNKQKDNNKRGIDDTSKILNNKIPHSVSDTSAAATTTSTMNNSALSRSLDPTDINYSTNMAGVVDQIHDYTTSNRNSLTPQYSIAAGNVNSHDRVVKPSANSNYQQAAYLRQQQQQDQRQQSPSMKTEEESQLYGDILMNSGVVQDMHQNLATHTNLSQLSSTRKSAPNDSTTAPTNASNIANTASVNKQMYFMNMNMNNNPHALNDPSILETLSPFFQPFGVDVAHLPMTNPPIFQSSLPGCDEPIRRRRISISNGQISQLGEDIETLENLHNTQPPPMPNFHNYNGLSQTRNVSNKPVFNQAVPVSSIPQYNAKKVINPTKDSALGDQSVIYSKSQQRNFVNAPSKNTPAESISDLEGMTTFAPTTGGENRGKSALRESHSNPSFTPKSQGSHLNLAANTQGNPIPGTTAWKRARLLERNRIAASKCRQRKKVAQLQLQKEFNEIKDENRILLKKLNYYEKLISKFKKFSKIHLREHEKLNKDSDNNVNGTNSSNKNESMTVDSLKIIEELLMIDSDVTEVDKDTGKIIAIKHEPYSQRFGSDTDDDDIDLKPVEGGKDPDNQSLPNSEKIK

Sequence	PBM E-score
CGACGCCA	0.00886
CATGACCC	-0.0425
ATTTTTTA	0.325
AAATTACT	0.222
GCAAATGC	0.0351
AAGTGACG	0.45
ATTAAAAC	0.213
CCATGGAA	-0.0645
AGCTTTTC	-0.00677
ATCTCGTG	-0.0972
TAATGACA	0.347
ACGTCAAG	0.373
ACGATGCA	-0.00326
CAACGTCA	0.471
AACGGCGC	0.251
GCTCGGCA	-0.0691
CCAAGGAG	-0.0523
AGGCTCGA	0.0255
ACACGTCG	-0.0793
CGGCGCGC	0.242
ATGCATCA	0.372
GCGGTGAA	0.0906
GAAAAGCA	-0.0869
GTGACGCA	0.471
GACGTATA	0.322

Sequence	PBM E-score
CTAACGTA	0.281
TGACGACA	0.476
AAATGACG	0.466
CAGGACAA	0.0953
CAACGGCA	0.094
CTTGCGTC	0.249
ACCATCGA	-0.0265
GTGCGGAA	-0.0138
ATTACGGG	0.00617
AGGATGTA	0.0787
AGTCAATC	0.0291
GTTTTATA	0.122
TCAAGCGA	-0.00748
ACGCCGGG	-0.254
TGCGTCAA	0.318
ATTGAGCC	0.197
AACGTACA	0.0856
ACTACCGC	-0.0306
ACTATCCG	0.0433
AGCGTCAG	0.177
CAAGGCGG	0.00218
CTGGACTA	-0.267
ATTGACGC	0.265
GGGTGTAC	-0.185
CCTTACCA	-0.119

Sequence	PBM E-score
ATCGGCAT	0.23
GTTTGGTA	0.213
CGTGGTGC	-0.177
TAACCTAA	0.158
ACCGAGGG	-0.446
TAGTACAA	-0.00017
AAATTCGG	0.0235
AGTCAACG	-0.102
CGCGCGAG	0.0316
AGTAATGA	0.247
TCATGAGA	0.214
ATCATGAA	0.17
CAATACAA	0.15
AGGCGCCG	0.325
TTACGGAA	0.178
CTCAGTAC	-0.0935
AACGTCAT	0.489
AAAGCTTC	-0.172
GGCAGGCA	-0.193
ATGTCAAG	0.235
ATATTAAA	0.355
TCATGACA	0.392
CTTACATA	0.25
ACGAGGAT	-0.0239
ATCATCGA	0.183

Sequence	PBM E-score
CCTAACAG	0.00445
ATTGCGTG	0.154
AGTGCGTC	0.104
CCTGGGAA	-0.136
ACGTCACA	0.484
CAAACTTG	-0.0352
ATGACGAA	0.472
CCGGCTCG	-0.128
GCCGTGAC	0.341
AAATTCGT	0.306
GTGCCGGA	-0.104
GTGTCAGA	-0.0004
CCAAGCCG	-0.182
ATAATCAT	0.344
CGATTACC	-0.107
AAATAAAA	0.186
CCGGTGAA	0.0804
AAATGATT	0.294
CTCAGGCC	-0.258
ATATATAC	0.281
TGTCACAA	0.254
CGACCGGA	-0.305
ATTGCTCA	0.192
ATTATGTC	0.359
ACATGACA	0.274

Sequence	PBM E-score
ACGTATGC	0.32
CAAGGATC	-0.012
GGTAATGA	0.213
CATTATCG	0.0831
AGGTGCGA	-0.148
AGAACAAT	0.25
CACGTAAA	0.181
GACGTTAA	0.32
ACGATGAA	0.154
ATACGGTG	0.104
AACGGCAC	0.343
TCGGCACA	-0.0165
ATTTGTGG	0.0944
CTTCTTCC	-0.212
GGCCCTGA	-0.208
AATGCCGA	0.041
CCGGCACC	-0.146
CTCAGACC	-0.22
ACGTATTG	0.238
CGTCTCGA	0.143
AATTATTG	0.252
CCGTATGC	0.0167
AATATATA	0.239
AGCTCATA	0.124
CATGCGGA	-0.0527

Sequence	PBM E-score
AGAGTTTA	0.176
ACGTAAGT	0.422
CTGCGTTA	-0.204
AAAAGTGT	0.0733
GTAACCAC	-0.0805
AATGTAAT	0.347
GTGTAATA	0.214
ACCAGGTC	-0.218
ACGTAACG	0.39
GCAGTGAC	0.17
ACTACACA	0.17
CTGACGGC	0.111
ACATATTG	0.137
ATGGATAC	-0.0649
CAGACAGC	-0.185
AAGTCTTG	-0.0973
TGACCTAA	0.362
CAATGACG	0.469
TGATGAAA	0.289
ATACGGCA	0.394
GATAATTA	0.322
TACTCCCA	-0.0234
ACGTCGAT	0.316
ACCTTTGA	-0.156
AGCTGACG	0.359

Sequence	PBM E-score
AATGAGCG	0.139
TAAGATAA	0.159
AATAATGT	0.181
GGGTCGCA	-0.144
CCTAAGCA	-0.0807
GCAGGCAA	-0.0304
ACATTAAA	0.198
CCTGGGGA	-0.402
GACTATCA	-0.104
AACTTGCT	-0.117
GACCGTCA	0.137
AGTGACAT	0.459
GTAATTAC	0.287
AATTGCGA	-0.111
CTGACGGA	0.165
GACGTTAC	0.315
TCAACCCA	-0.0214
ACGTCAAA	0.389
AGCCTCGC	-0.0857
ACACGTCT	0.0155
AACGCCGT	0.373
CGATATAA	0.225
GGTTGCGA	-0.0447
GAAATGAA	0.237
AGCCGCAC	0.188

Sequence	PBM E-score
ATATAATA	0.31
CGTATGAC	0.443
CCTGCACA	-0.179
CACCTCGG	0.02
AGTCCCTG	-0.223
AATATTAG	0.185
AATGACCG	0.178
GCCGATAC	-0.136
TCTCGGCA	-0.0951
AAAGATCT	-0.0274
GTAATAGA	0.0316
TGAGATCA	0.344
GTATGTAA	0.282
GCACAGAA	0.109
CCCAAGAC	-0.0855
ATCATAGA	0.246
GGCACCAC	-0.1
AAGCTTTC	0.0818
CTCATCGC	-0.0477
ATGTAACG	0.235
ACCTCAGT	0.013
ACGACGAC	-0.0559
AACAAATT	0.32
TGACCTCA	0.45
ATTGGCGC	0.0493

Sequence	PBM E-score
AGGACAAC	0.0452
AACGTCGT	0.0196
GTCATCCA	0.383
GAATAAAA	0.216
CCTTACCC	-0.0626
CGGCGCCA	0.161
AGTTGCGA	0.0793
GATTAATA	0.261
CGGCTAGA	-0.038
CAACGTAC	0.0567
CTTCCTTC	-0.24
ATAGATGC	-0.0272
CCGCGCGA	0.255
ACAATTAA	0.319
CTATATTC	0.0369
CCTCATAG	0.0666
ACCGTATA	-0.0183
GTCGTCGA	-0.00727
GCATCAGA	0.159
